In the library only some 27% were active in any assay of this set; here they are far more common.
sEH activator – activators of human soluble epoxide hydrolase. P34913. 0.04% of 91,000 active. activation, % at 2 µM. purified human sEH enzymatic activity, activator screen; in the data active means activation above about 37%
Target sequence (P34913 whole entry, looked up): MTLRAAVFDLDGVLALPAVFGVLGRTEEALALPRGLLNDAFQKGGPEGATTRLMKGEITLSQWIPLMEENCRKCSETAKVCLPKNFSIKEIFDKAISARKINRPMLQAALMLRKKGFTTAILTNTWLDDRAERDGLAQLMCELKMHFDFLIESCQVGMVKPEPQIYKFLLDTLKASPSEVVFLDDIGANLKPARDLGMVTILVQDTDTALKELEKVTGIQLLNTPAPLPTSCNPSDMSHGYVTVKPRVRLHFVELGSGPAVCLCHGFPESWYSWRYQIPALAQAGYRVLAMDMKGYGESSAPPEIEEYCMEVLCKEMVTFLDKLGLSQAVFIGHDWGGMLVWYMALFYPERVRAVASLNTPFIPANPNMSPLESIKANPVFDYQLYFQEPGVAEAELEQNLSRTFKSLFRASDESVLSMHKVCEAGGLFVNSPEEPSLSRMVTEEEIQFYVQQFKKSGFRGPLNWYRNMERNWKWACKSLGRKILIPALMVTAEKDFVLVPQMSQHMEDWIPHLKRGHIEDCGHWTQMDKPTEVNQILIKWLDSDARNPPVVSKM
CYP2C19 activ – activators of human cytochrome P450 2C19; 96,000 tested, under 10 active; activation factor at 5 µM; recombinant CYP2C19, luciferin-H EGE luminescence; stronger effect = higher value; 0 = fully inhibited enzyme, 1 = untreated enzyme; P33261;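 active means activation factor of at least 2 at 5 µM in the primary screen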
sEH inh – inhibitors of human soluble epoxide hydrolase; P34913; recombinant human sEH enzymatic activity assay; 0.34% of 91,000 active; inhibition, % at 2 µM; in the data active means inhibition above about 80%
CYP2C19 inhib – inhibitors of human CYP2C19; P33261; CYP2C19 Supersomes, luciferin-H EGE luminescence, 30 min; inhibition, % at 5 µM; 21% of 96,000 active; AID 778;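 active means CYP2C19 inhibition above a set limit at 5 µM in the primary screen, cut at about 50% in these data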
CYP2C9 inh – blocks human cytochrome P450 2C9; P11712; CYP2C9 Supersomes, luciferin-H conversion, luminescence; inhibition, % at 5 µM; 20% of 96,000 active;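 active means blocking of liver enzyme CYP2C9 beyond about 50% at 5 µM, limit read from the data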
CYP2C9 act – increases human cytochrome P450 2C9 activity | P11712 | recombinant CYP2C9, luciferin-H conversion, luminescence; stronger effect = higher value; factor 1 = untreated enzyme, 0 = blocked | activation factor at 5 µM | 1.4% of 96,000 active;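 active means activation factor of 2 or more for CYP2C9 at a 5 µM dose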
Each line names hits and unclear results; the compound was inactive in the other large screens.

CCc1sc(N(C(=O)Cc2ccccc2)c2ccccc2)nc1-c1ccccc1	none
CC(C)(C)C(=O)CN1C(=O)C2(OCCO2)c2ccccc21	none
CCN(CC)c1ccc(C(=O)n2cnc3ccccc32)cc1	CYP2C19 inhib 85, CYP2C9 inh 75 (no result: sEH activator, sEH inh)
O=C(CSc1nnc(Cc2cccs2)n1-c1ccc(Cl)cc1)NCc1ccc2c(c1)OCO2	CYP2C9 inh 54
O=C(COc1ccc(S(=O)(=O)NCc2ccccc2)cc1Cl)NCC1CCCO1 (stereo not drawn)	CYP2C9 inh 78
COc1ccc(S(=O)(=O)Cc2ccc(C(=O)NCCCN(C)c3ccccc3)o2)cc1	CYP2C9 inh 98
O=C(/C(=C/O)N=Nc1ccc(Cl)cc1)c1ccncc1	CYP2C19 inhib 66
COCCNC(=O)CSCc1nc(-c2ccc(SC)cc2)oc1C	none
Cn1cc(CN2CCN(c3ccccc3)CC2)c2ccccc21	none
O=C(Nc1ccc2c(c1)OCO2)c1ccncc1	CYP2C19 inhib 53
CCCn1cnc2cc(NCc3cccc(OC)c3O)ccc21	CYP2C19 inhib 86.5, CYP2C9 inh 58.4
CCCN(CCC)S(=O)(=O)c1ccc(NC(=O)COc2ccccc2)cc1	CYP2C19 inhib 87, CYP2C9 inh 99
Clc1ccc(OCCn2cnc3ccccc32)cc1	CYP2C19 inhib 84, CYP2C9 inh 77
Cc1noc2ncc(C(=O)c3cc(F)ccc3O)cc12	CYP2C19 inhib 96, CYP2C9 inh 50
O=c1[nH][nH]c(-c2ccccc2)c1C=Nc1ccccc1Cl	CYP2C19 inhib 88.1
CC(C)NC(=O)C1CCN(C(=O)C(C(=O)c2ccccc2)n2cc(Cl)ccc2=O)CC1 (stereo not drawn)	none
CCCN(CCC)S(=O)(=O)c1ccc(C(=O)NCc2ccc3c(c2)OCO3)cc1	none
CC(=O)c1cccc(Nc2nc(-c3cccc([N+](=O)[O-])c3)cs2)c1	CYP2C9 inh 57.4
CC(C)(C)C(=O)CNS(=O)(=O)c1ccc(S(=O)(=O)NC2CCCC2)cc1	CYP2C19 inhib 89
COc1ccc(N2CCN(C(=O)CSc3ccccc3N)CC2)cc1	CYP2C19 inhib 58.0, CYP2C9 inh 68.6
COc1cc([N+](=O)[O-])ccc1NC(=O)CCCOc1ccccc1	CYP2C19 inhib 64
COc1ccc(C(c2nnnn2C(C)(C)C)N2CCN(c3nc4ccccc4s3)CC2)cc1 (stereo not drawn)	CYP2C9 inh 63.2 (no result: sEH activator, sEH inh)
CCCCN1CNC(=S)N(c2cc(C)ccc2C)C1	CYP2C19 inhib 72
Cc1ccc2cc3c(NC(=O)C(C)C)nn(C)c3nc2c1	CYP2C9 inh 70
Cc1cccc(Oc2ncnc3onc(C)c23)c1	none
CCCCCOC(=O)C1=C(C)Nc2ncnn2C1c1cccs1 (stereo not drawn)	CYP2C19 inhib 78
Cc1cc(C)c[n+](-c2nc([O-])sc2C=O)c1	none
COc1ccccc1NC(=O)CN1CCN(CC(=O)Nc2ccc3c(c2)OCO3)CC1	CYP2C19 inhib 88 (no result: sEH activator, sEH inh)
O=C1Nc2ccccc2/C1=N/c1sc2c(c1C(=O)NCCc1ccccc1)CCCC2	none
CCCCOC(=O)Cn1cnc2ccc(Br)cc2c1=O	none
CCn1cc(C(=O)NCCCOC)c(=O)c2cc(S(=O)(=O)N(C)C)ccc21	none (no result: CYP2C19 activ, CYP2C19 inhib, CYP2C9 inh, CYP2C9 act)
CCN(CC)C(=O)Cn1cnc2sc(C(=O)Nc3cc(OC)c(OC)c(OC)c3)c(C)c2c1=O	CYP2C19 inhib 79, CYP2C9 inh 92
COc1ccc(CNC(=O)C(C#N)c2nc3ccccc3nc2N2CCCC2)cc1 (stereo not drawn)	none
CC(C)(C)N(Cc1ccccc1)C(=O)CSc1nnc(CNc2ccc(F)cc2)o1	none
CC(=O)C1=C(O)C(=O)N(CCC(=O)O)C1c1cccc(F)c1 (stereo not drawn)	none (no result: sEH activator, sEH inh)
O=C(OCCNC(=O)c1ccc2ccccc2n1)c1ccc(F)cc1	none
CC(C)C1N(C(=O)CN2CCCC2)CCN1S(=O)(=O)c1ccccc1 (stereo not drawn)	none
CCCc1[nH]nc2c1C(Cc1ccccc1)C(C#N)=C(N)O2 (stereo not drawn)	CYP2C19 inhib 67.9
COc1ccc(N2C(=O)NC3CC2(C)Oc2ccccc23)cc1OC (stereo not drawn)	none
COc1ccc(C(C#N)C2(C)OCCO2)cc1OC (stereo not drawn)	none
COC(=O)CC(=O)CSc1nc2c(cc1C#N)CCCCC2	CYP2C19 inhib 62.1, CYP2C9 inh 76.2
CCOC(=O)C1CCCN(Cc2ccccc2OCC)C1 (stereo not drawn)	none
Cc1ccc(S(=O)(=O)CCSc2nc(C)cc(C(F)(F)F)c2C#N)cc1	none (no result: CYP2C19 activ, CYP2C19 inhib, CYP2C9 inh, CYP2C9 act)
O=C(O)c1cc2ccccc2n1-c1ccccc1	CYP2C9 inh 53.9 (no result: sEH activator, sEH inh)
Cc1cc(C)cc(N(C(C)C(=O)NCCC2=CCCCC2)S(C)(=O)=O)c1 (stereo not drawn)	CYP2C19 inhib 92.0
C/C(=N\NC(=O)c1ccc(OC2CCCC2)cc1)c1ccc(C)s1	none
Cc1ccc(C(=O)CSc2nnc(COc3cc(C)cc(C)c3)o2)cc1	none
O=C(Cn1nc(-c2ccccc2F)ccc1=O)NCc1ccc2c(c1)OCO2	CYP2C19 inhib 72.4, CYP2C9 inh 55.5
CCN1C(=O)C(CC(=O)Nc2ccc(OC)cc2)N(Cc2cccnc2)C1=S (stereo not drawn)	CYP2C19 inhib 65
C[C@H](NS(=O)(=O)c1ccccc1F)C(=O)OCC(=O)N1CCc2ccccc21	none
Cc1ccc(Cl)cc1NC(=O)COC(=O)C12CC3CC(CC(C3)C1)C2	none
O=C(c1ccc(=O)n(Cc2ccccc2)n1)N1CCN(C/C=C/c2ccccc2)CC1	CYP2C19 inhib 68.9, CYP2C9 inh 91.7
COc1ccccc1NC(=O)Nc1ccc2c(c1)OCCO2	CYP2C19 inhib 82, CYP2C9 inh 54
CC(=O)Nc1nc2cc3c(cc2s1)OCO3	CYP2C19 inhib 64 (no result: sEH activator, sEH inh)
CCOC(=O)c1ccc(NC(=O)CNC(=O)C2CCCCC2)cc1	CYP2C9 inh 53.8
COc1ccc(-n2c(=O)c3ccccc3n(CC(=O)NC3CCCC3)c2=O)cc1	none (no result: sEH activator, sEH inh)
CCCn1c(SCC(=O)Nc2ccccc2C(=O)OC)nc2c1c(=O)n(C)c(=O)n2C	CYP2C9 inh 72
CCc1nnc(NC(=O)c2cc(-c3ccccc3)nn2-c2ccccc2)s1	none (no result: sEH activator, sEH inh)
Cc1c(Cl)cccc1NC(=O)c1nc(C)n(-c2cc(OC(C)C)c(Cl)cc2Cl)n1	CYP2C9 inh 83
CC(=O)Nc1ccc2c(c1)C(=O)c1ccccc1C2=O	CYP2C9 inh 63
CCC(C)(C)n1nnnc1C(c1ccc2ncccc2c1)N1CCCC(C)C1 (stereo not drawn)	none (no result: CYP2C19 activ, CYP2C19 inhib, CYP2C9 inh, CYP2C9 act)
Cc1sc(CO)c(Sc2ccccc2)c1C(=O)O	none (no result: CYP2C19 activ, CYP2C19 inhib, CYP2C9 inh, CYP2C9 act)
CS(=O)(=O)N(CC(=O)NCCC1=CCCCC1)c1ccc2c(c1)OCO2	CYP2C19 inhib 61.9, CYP2C9 inh 57.3

Screens as filed in PubChem BioAssay.
